{
  "source": "ChEMBL document CHEMBL2218924",
  "about": "“A broad activity screen in support of a chemogenomic map for kinase signalling research and drug discovery” (Biochem J, 2013)",
  "key": {"[1]": {"target": "T1, Ephrin type-A receptor 3 (Homo sapiens) (UniProt P29320)", "T1 sequence (whole entry)": "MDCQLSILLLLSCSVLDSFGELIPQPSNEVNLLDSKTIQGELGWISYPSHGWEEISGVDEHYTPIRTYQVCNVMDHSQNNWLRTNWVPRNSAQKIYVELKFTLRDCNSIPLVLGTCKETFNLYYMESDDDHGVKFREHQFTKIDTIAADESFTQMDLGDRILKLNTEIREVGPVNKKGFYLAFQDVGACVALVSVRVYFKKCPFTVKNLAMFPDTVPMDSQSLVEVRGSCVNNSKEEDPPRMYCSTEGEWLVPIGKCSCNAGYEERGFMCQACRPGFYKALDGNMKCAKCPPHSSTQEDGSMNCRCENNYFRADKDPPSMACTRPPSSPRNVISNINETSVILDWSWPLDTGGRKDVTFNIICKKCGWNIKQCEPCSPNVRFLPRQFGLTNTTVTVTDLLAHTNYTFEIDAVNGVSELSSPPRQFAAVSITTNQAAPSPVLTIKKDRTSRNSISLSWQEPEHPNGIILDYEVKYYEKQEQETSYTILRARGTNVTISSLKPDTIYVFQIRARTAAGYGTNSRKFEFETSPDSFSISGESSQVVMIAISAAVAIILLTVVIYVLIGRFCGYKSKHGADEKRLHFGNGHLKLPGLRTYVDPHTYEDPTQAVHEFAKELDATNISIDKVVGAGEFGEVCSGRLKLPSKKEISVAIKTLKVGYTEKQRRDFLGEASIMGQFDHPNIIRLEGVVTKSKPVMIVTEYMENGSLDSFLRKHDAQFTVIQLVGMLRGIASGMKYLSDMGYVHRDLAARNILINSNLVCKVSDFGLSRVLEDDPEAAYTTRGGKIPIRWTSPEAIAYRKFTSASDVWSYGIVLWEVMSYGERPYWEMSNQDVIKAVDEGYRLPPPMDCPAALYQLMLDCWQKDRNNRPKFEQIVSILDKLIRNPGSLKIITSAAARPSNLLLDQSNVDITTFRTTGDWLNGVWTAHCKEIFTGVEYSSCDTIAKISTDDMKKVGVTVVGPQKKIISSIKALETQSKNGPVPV", "details": "at 10 µM"}, "[2]": {"target": "Ephrin type-A receptor 4 (Homo sapiens) (UniProt P54764)", "sequence (P54764 whole entry)": "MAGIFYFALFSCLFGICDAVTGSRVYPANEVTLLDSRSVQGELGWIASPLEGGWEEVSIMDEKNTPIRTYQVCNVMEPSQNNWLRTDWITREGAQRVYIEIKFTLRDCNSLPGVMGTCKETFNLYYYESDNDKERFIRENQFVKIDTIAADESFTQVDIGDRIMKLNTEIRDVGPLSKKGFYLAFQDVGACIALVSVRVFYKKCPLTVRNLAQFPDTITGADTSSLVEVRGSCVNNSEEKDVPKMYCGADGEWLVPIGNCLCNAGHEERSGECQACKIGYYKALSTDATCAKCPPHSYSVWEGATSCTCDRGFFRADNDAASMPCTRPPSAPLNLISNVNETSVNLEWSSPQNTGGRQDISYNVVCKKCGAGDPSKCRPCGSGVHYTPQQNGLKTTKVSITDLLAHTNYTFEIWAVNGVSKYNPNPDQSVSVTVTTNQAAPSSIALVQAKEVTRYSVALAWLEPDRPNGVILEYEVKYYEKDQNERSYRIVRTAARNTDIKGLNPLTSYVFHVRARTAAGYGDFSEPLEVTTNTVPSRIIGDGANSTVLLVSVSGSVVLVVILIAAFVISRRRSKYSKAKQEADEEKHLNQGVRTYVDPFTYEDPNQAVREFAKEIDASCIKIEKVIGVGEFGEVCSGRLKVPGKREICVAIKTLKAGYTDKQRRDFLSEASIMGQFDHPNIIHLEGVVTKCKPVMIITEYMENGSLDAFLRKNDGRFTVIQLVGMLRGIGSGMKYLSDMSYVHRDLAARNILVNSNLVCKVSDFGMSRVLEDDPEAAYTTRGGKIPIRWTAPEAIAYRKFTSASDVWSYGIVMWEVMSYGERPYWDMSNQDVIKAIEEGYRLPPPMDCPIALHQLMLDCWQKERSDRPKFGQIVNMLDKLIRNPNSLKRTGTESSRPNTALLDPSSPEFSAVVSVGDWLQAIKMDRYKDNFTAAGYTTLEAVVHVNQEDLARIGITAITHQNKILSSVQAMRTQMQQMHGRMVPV", "details": "at 1 µM"}, "[3]": {"target": "Ephrin type-A receptor 4 (Homo sapiens) (UniProt P54764)", "details": "at 10 µM"}, "[4]": {"target": "Ephrin type-A receptor 5 (Homo sapiens) (UniProt P54756)", "sequence (P54756 whole entry)": "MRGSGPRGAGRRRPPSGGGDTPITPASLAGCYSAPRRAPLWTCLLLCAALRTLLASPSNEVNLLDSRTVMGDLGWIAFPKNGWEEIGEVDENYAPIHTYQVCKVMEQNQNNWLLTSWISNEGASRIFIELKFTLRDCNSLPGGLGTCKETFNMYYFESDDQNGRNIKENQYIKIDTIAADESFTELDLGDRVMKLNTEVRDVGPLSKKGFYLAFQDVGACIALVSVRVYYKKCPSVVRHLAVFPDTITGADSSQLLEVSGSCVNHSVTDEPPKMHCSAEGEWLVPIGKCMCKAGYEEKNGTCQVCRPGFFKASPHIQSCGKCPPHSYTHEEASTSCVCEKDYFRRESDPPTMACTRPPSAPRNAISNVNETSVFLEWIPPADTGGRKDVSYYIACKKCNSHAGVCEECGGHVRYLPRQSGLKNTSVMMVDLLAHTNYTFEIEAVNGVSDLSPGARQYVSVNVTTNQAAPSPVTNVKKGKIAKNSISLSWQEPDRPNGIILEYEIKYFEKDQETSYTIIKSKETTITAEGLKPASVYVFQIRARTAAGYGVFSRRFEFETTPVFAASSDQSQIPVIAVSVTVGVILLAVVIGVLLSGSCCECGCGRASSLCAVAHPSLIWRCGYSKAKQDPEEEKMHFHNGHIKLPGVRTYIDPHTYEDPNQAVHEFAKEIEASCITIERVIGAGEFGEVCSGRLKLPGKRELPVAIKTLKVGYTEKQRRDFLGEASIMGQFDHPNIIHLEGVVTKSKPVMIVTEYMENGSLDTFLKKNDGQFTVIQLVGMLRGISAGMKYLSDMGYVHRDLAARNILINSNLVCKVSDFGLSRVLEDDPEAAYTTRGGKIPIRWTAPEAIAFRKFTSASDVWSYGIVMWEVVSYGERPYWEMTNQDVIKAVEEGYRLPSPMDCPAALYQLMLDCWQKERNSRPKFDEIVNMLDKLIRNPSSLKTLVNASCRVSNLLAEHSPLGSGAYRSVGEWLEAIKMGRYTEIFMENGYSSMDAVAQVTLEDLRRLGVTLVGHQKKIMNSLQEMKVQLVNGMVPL", "details": "at 1 µM"}, "[5]": {"target": "Ephrin type-A receptor 5 (Homo sapiens) (UniProt P54756)", "details": "at 10 µM"}, "[6]": {"target": "Ephrin type-A receptor 7 (Homo sapiens) (UniProt Q15375)", "sequence (Q15375 28-998 limits assumed)": "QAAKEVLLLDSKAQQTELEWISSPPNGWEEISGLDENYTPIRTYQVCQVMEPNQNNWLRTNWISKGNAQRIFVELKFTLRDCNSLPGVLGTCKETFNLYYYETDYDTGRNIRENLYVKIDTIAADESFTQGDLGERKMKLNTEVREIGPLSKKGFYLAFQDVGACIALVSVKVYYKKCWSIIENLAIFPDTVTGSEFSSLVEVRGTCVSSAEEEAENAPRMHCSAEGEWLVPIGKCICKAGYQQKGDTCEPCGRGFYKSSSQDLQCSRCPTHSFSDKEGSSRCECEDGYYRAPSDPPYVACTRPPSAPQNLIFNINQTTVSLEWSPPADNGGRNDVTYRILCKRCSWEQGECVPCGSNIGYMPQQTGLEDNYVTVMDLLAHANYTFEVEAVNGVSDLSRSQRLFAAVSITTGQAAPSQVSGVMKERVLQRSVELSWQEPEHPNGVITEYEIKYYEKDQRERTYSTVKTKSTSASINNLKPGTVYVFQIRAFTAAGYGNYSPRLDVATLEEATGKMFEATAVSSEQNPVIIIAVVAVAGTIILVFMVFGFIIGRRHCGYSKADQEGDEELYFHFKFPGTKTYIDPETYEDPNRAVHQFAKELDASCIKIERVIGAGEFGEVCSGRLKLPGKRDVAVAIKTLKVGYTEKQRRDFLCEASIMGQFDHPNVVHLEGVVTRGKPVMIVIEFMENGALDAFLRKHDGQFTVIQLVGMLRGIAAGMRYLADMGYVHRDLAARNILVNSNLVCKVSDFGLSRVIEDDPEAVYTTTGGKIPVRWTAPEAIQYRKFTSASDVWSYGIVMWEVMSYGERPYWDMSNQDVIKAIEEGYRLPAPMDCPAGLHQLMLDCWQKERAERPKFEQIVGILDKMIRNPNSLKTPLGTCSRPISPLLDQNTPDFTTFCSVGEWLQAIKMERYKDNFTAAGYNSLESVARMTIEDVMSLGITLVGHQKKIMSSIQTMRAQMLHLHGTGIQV", "details": "at 1 µM"}, "[7]": {"target": "Ephrin type-A receptor 7 (Homo sapiens) (UniProt Q15375)", "details": "at 10 µM"}, "[8]": {"target": "T2, Ephrin type-A receptor 8 (Homo sapiens) (UniProt P29322)", "T2 sequence (whole entry)": "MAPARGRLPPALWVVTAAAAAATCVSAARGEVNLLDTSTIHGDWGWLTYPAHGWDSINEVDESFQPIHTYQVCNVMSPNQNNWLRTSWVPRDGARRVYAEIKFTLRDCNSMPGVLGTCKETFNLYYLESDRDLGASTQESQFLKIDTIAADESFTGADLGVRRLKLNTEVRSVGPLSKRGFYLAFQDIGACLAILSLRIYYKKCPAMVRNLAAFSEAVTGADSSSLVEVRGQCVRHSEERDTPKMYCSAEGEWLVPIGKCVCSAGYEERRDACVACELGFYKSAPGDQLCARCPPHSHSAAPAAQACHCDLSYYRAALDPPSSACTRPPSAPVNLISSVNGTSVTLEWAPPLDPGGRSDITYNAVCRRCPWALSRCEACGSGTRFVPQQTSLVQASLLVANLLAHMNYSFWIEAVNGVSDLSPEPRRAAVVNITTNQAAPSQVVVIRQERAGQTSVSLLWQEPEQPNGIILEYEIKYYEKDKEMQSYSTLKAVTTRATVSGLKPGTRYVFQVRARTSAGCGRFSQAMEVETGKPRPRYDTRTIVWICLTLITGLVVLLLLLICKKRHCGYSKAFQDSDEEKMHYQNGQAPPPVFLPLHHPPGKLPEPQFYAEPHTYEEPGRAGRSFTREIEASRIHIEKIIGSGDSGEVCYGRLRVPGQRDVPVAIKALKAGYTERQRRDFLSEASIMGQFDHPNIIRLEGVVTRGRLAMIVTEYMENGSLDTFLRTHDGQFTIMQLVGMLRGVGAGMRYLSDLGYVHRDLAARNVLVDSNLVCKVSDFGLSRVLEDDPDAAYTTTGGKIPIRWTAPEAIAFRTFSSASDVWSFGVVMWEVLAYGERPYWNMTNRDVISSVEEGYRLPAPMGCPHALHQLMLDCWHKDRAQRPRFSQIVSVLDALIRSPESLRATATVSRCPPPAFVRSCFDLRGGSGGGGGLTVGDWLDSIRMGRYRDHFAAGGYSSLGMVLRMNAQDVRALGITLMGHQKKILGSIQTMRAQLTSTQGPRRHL", "details": "at 1 µM"}, "[9]": {"target": "T2, Ephrin type-A receptor 8 (Homo sapiens)", "details": "at 10 µM"}, "[10]": {"target": "T3, Ephrin type-B receptor 1 (Homo sapiens) (UniProt P54762)", "T3 sequence (whole entry)": "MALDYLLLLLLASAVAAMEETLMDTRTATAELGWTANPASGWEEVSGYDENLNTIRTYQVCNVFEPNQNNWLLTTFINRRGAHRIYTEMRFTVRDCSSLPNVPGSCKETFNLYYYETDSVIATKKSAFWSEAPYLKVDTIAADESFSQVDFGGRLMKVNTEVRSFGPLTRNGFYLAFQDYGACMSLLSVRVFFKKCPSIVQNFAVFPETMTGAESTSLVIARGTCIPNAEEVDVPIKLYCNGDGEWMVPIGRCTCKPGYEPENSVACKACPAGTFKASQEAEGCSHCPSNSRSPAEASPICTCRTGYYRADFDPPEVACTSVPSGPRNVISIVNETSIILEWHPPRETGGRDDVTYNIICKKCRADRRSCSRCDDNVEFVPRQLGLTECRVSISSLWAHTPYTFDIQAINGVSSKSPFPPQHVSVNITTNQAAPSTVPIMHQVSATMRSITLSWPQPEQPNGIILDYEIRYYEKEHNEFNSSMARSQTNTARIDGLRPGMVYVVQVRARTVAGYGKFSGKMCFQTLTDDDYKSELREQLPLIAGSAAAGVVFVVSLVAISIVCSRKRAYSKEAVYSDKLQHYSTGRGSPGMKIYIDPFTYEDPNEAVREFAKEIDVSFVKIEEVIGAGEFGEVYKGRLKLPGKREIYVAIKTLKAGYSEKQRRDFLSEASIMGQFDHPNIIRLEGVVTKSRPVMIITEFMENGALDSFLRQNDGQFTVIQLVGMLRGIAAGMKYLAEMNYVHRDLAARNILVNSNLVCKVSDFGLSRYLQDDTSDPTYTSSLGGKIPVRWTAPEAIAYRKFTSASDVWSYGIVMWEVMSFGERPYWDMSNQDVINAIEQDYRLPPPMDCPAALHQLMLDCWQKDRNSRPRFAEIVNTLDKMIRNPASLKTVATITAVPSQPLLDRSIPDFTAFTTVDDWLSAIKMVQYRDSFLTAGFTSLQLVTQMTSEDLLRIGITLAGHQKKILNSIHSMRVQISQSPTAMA", "details": "at 1 µM"}},
  "data": [
    {"smiles": "COC(=O)[C@@]1(O)C[C@H]2O[C@]1(C)n1c3ccccc3c3c4c(c5c6ccccc6n2c5c31)C(=O)NC4", "values": [
      {"measurement": "residual activity", "setting": "[1]", "value": 5, "unit": "%"},
      {"measurement": "residual activity", "setting": "[2]", "value": 83, "unit": "%"},
      {"measurement": "residual activity", "setting": "[3]", "value": 43, "unit": "%"},
      {"measurement": "residual activity", "setting": "[4]", "value": 66, "unit": "%"},
      {"measurement": "residual activity", "setting": "[5]", "value": 13, "unit": "%"},
      {"measurement": "residual activity", "setting": "[6]", "value": 32, "unit": "%"},
      {"measurement": "residual activity", "setting": "[7]", "value": 4, "unit": "%"},
      {"measurement": "residual activity", "setting": "[8]", "value": 78, "unit": "%"},
      {"measurement": "residual activity", "setting": "[9]", "value": 40, "unit": "%"},
      {"measurement": "residual activity", "setting": "[10]", "value": 39, "unit": "%"}
    ]}
  ]
}
